Reference: PubChem BioAssay (NCATS)
Inconclusive results are not listed. Active and inactive are the calls of the source. Unless noted, calls come from the whole dose curve; as a rule, active = well fitted curve in the direction sought with a large enough effect; inconclusive = small, poorly fitted or top-dose-only effect, or another doubt; inactive = no such curve, though single readings can be large; an effect the other way counts as inactive or inconclusive.

Key:
[1] = qHTS to identify inhibitors of the type 1 interferon - major histocompatibility complex class I in skeletal muscle: primary screen against the NCATS LOPAC collection (AID 1347405);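 note: human myoblasts with HiBiT tag on endogenous HLA-B stimulated by IFN-beta; lytic HiBiT luminescence reporting HLA-B protein level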
In short: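 HLA-B HiBiT myoblasts, IFN-b 4 ng/ml, dexamethasone-free medium; compounds 7-pt 1:4.3 titration, top 46 uM final; 24 h at 37 C; Nano-Glo HiBiT lytic reagent, 10 min RT, luminescence.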

[2] = qHTS for inhibitors of adenylyl cyclases using a fission yeast platform: a pilot screen against the NCATS LOPAC library (AID 1347410)
In short: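 Fission yeast qHTS: CHP2027 cells (AC9-GNAS-PDE4D2, fbp1-GFP), 5x10^6 cells/mL working density, EMM + His/Lys/Ura; LOPAC at up to 57 µM final; 18 h dark, 30C; GFP by laser cytometry. DPI positive control, DMSO vehicle.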

[3] = Validation qHTS assay for inhibitors of Activation Induced Cytidine Deaminase (AID): UDG Counterscreen signal (AID 1347427)
In short: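 Fluorescence at 560 nm excitation, 665 nm emission reports UDG signal after 250 mM NaOH (2x) addition and 30 min. Enzymes (AID 1 uM, UDG 2 U/mL, at 4/3x) preincubated 10 min with compound, then 4 h with 4x 250 nM DJC20/DJC23 substrate at room temperature.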

[4] = target: Single-stranded DNA cytosine deaminase (Homo sapiens) (UniProt Q9GZX7); test: Validation qHTS assay for inhibitors of Activation Induced Cytidine Deaminase (AID): AID signal (AID 1347429)
Sequence of Single-stranded DNA cytosine deaminase (Homo sapiens) (Q9GZX7 whole entry, looked up): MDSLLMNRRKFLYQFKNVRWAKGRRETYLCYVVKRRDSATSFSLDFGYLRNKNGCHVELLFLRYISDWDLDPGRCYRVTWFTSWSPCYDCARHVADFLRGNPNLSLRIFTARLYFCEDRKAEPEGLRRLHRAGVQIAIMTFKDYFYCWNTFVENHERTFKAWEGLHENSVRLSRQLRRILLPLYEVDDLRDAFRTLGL
In short: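 AID+UDG coupled FRET deamination; cpds up to 114 uM final; DJC20/DJC23 substrate, 4 hr RT; NaOH stop, 30 min RT; read Ex 540/Em 590.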

[5] = Primary qHTS for inhibitors of La Crosse Virus (LACV) - induced cell death in SH-SY5Y cells (AID 1508616);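 note: top concentration of the series differs between compounds; higher means more rescue of cells from virus-induced death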
In short: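 Cytopathicity rescue screen: compounds pinned onto SH-SY5Y cells, which are then infected with LACV (MOI 0.01) and held 6 days at 37C. Percent activity is scaled between infected DMSO control and uninfected DMSO control.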

[6] = target: Calcium and integrin-binding protein 1 (Homo sapiens) (UniProt Q99828); test: Validation qHTS for Identification of Calcium Integrin Binding protein 1 (CIB1) Competitor (AID 1508618)
Sequence of Calcium and integrin-binding protein 1 (Homo sapiens) (Q99828 whole entry, looked up): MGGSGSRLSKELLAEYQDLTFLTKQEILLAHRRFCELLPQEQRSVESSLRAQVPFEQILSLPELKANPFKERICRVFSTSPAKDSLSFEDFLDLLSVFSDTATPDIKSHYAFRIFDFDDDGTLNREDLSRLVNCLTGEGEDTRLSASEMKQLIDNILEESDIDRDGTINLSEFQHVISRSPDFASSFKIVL
In short: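 In this qHTS validation, the LOPAC set (up to 114 uM) was tested for blocking CIB1 binding to a fluorescein-tagged alphaIIb peptide, with FP detection at 480/540 nm.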

[7] = Redox Reaction Profiling qHTS: Assay Interference Panel against the NCATS CANVASS Library (AID 1347401)
In short: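 Redox-cycling liability assessed as DTT-driven conversion of resazurin (5 uM, with 200 uM DTT, HEPES pH 7.3) to fluorescent resorufin. Fluorescence at 525/598 nm measured initially and after 15 min dark incubation.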

[8] = qHTS for inhibitors of Rabies Virus screened against the NCATS CANVASS Library (AID 1347402; calls by dose curve; note: series mostly up to about 46 µM)
[9] = qHTS to identify inhibitors of the type 1 interferon - major histocompatibility complex class I in skeletal muscle: primary screen against the NCATS Mechanism Interrogation Plate v5.0 (MIPE) Libary (AID 1347411); note: nearly all actives have a fitted effect of over 65% in size
In short: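 HLA-B HiBit myoblasts, dexamethasone-free medium + 4 ng/ml IFN-b, 24 h compound, 11-pt 1:3 from 46 uM final. Readout: Nano-Glo HiBiT lytic luminescence after 10 min lysis, RT.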

[10] = qHTS to identify inhibitors of the type 1 interferon - major histocompatibility complex class I in skeletal muscle: primary screen against the NCATS Pharmaceutical Collection (AID 1347407);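 note: luminescence of HiBiT knocked into endogenous HLA-B as interferon-induced MHC class I level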
In short: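 Luminescence from HiBiT-tagged endogenous HLA-B*08:01 served as the read-out of IFN-beta-induced MHC class I in CRISPR-engineered C25cl48 myoblasts. Cells received 4 ng/ml IFN-beta plus compound (high final 46 uM, […]) for 24 h.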

[11] = target: Protein phosphatase 1D (Homo sapiens) (UniProt O15297); test: RapidFire Mass Spectrometry qHTS Assay for Modulators of WT P53-Induced Phosphatase 1 (WIP1) (AID 1347424);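 note: amount of dephosphorylated VEPPL-S-QETFS peptide product formed by WIP1; series mostly up to about 63 µM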
Sequence of Protein phosphatase 1D (Homo sapiens) (O15297 whole entry, looked up): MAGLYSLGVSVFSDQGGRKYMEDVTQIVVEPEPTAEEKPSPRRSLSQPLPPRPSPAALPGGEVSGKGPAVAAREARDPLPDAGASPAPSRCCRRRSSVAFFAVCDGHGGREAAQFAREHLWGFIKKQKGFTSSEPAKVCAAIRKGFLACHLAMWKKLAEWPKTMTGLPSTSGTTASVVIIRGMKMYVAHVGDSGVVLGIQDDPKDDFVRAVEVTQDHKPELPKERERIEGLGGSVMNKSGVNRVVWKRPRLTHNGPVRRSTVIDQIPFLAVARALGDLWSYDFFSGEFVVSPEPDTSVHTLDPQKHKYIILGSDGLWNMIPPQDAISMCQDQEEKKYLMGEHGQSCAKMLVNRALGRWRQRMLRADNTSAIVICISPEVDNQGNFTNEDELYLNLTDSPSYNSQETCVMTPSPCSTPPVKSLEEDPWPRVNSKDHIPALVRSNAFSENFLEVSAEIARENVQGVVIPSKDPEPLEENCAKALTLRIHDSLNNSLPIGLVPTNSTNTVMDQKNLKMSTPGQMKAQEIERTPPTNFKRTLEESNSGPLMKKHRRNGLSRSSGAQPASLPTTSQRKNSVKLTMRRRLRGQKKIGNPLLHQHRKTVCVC
In short: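 RapidFire mass spectrometry measured dephosphorylated peptide after 5 min room-temperature reaction of 2 uM VEPPL-pS-QETFS with 10 nM WIP1 (50 mM Tris-HCl pH 7.5, 30 mM MgCl2, 0.1 mM EGTA, BSA), following 1 hr compound preincubation; 1 uM isotope-labelled product standard.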

[12] = target: Protein phosphatase 1D (Homo sapiens) (UniProt O15297); test: Rhodamine-PBP qHTS Assay for Modulators of WT P53-Induced Phosphatase 1 (WIP1) (AID 1347425)
In short: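 Steps: enzyme with Rh-PBP sensor and compounds, room-temperature incubation of 1 hr, baseline read, addition of VEPPL-pS-QETFS (10 uM final), kinetic fluorescence reads at 525/598 nm. Activity equals final minus baseline signal.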

[13] = Primary qHTS for inhibitors of SARS-S pseudo-typed particle cell entry (AID 1479145; calls by dose curve; note: nearly all actives have a fitted effect of over 45% in size)
[14] = Primary qHTS for Huh7 cytotoxicity: counterscreen for inhibitors of MERS-S pseudotyped particle cell entry (AID 1479147; calls by dose curve)
[15] = Primary qHTS for inhibitors of MERS-S pseudo-typed particle cell entry (AID 1479149; calls by dose curve; note: nearly all actives have a fitted effect of over 60% in size)
[16] = Primary qHTS for Vero E6 cytotoxicity: counterscreen for inhibitors of SARS-S pseudo-typed particle cell entry (AID 1479150; calls by dose curve)
[17] = target: Calcium and integrin-binding protein 1 (Homo sapiens) (UniProt Q99828); test: Primary qHTS for Identification of Calcium Integrin Binding Protein 1 (CIB1) Competitor (AID 1508620);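 note: GST tagged CIB1 binding a fluorescein labelled alphaIIb integrin peptide tracer; top concentration of the series differs between compounds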
In short: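 CIB1-GST (1 uM final) and compound incubated 15 min at room temperature before adding FITC-alphaIIb peptide tracer (100 nM final). Competition for binding read by fluorescence polarization (ex 480, em 540) after another 15 min at room temperature.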

Measured: Potency

O=C(O)CC[N+](=O)[O-]
inactive: [1] | [2] | [3] | [4] | [5] | [6]

NCCc1c[nH]c2ccccc12
inactive: [7] | [8] | [1] | [2] | [3] | [4] | [5] | [6]

Cn1cnc(CCN)c1
inactive: [1] | [2] | [3] | [4] | [5] | [6]

CCCN1CCO[C@@H]2c3cc(O)ccc3OC[C@H]21
inactive: [1] | [2] | [9] | [3] | [4] | [6]

O=C1CCCN1CC#CCN1CCCC1
inactive: [1] | [2] | [3] | [4] | [5] | [6]

CCCN(CCC)C1CCc2ccc(O)cc2C1 (stereo unspecified)
inactive: [1] | [2] | [3] | [4] | [5] | [6]

NCCc1c[nH]c2ccc(O)cc12
inactive: [7] | [8] | [1] | [2] | [3] | [4] | [6]

CC[N+]1(CCOC(=O)C(O)(c2ccccc2)c2ccccc2)CCCCC1
inactive: [10] | [11] | [12] | [13] | [14] | [15] | [16] | [17]

OCCCBr
inactive: [10] | [11] | [12] | [5] | [17]

CNCCc1ccc(O)c(O)c1
inactive: [1] | [2] | [3] | [4] | [6]

CC(C)(C)NC[C@H](O)c1ccc(O)cc1Cl
inactive: [10] | [11] | [12] | [5] | [17]

C1CCC(NC2CCCCC2)CC1
inactive: [10] | [11] | [12] | [13] | [14] | [15] | [16] | [17]

O=C(O)COc1nc(Cl)c(Cl)cc1Cl
inactive: [10] | [11] | [12] | [5] | [17]

Nc1ccc(Cl)cc1
inactive: [10] | [11] | [12] | [5] | [17]

Oc1ccc2c3c1O[C@H]1[C@@H](O)C=C[C@H]4[C@@H](C2)NCC[C@@]341
inactive: [10] | [11] | [12]

O=C(Cc1ccc(Cl)c(Cl)c1)N1CCCCC1CN1CCCC1 (stereo unspecified)
inactive: [1] | [2] | [3] | [4] | [6]

CC(=O)NCCc1c[nH]c2ccccc12
inactive: [1] | [2] | [3] | [4] | [6] | [17]

NC1CCc2cc(O)c(O)cc2C1 (stereo unspecified)
inactive: [1] | [2] | [3] | [4] | [6]

Nc1c(Cl)c(Cl)c(Cl)c(Cl)c1Cl
inactive: [10] | [11] | [12] | [5] | [17]

CCO/N=C(\CC)C1=C(O)CC(c2c(C)cc(C)cc2C)CC1=O (stereo unspecified)
inactive: [10] | [11] | [12] | [5] | [17]

O=S(=O)(O)C(F)(F)C(F)(F)C(F)(F)C(F)(F)F
inactive: [10] | [11] | [12] | [5] | [17]

c1cc2ccc3cccc4ccc(c1)c2c34
inactive: [10] | [11] | [12] | [5] | [17]

C[N+](C)(C)CC(=O)O
inactive: [1] | [2] | [13] | [14] | [15] | [16] | [6]

O=[N+]([O-])c1cc([N+](=O)[O-])c2ccccc2c1
inactive: [10] | [11] | [12] | [5] | [17]

Oc1ccc2c3c1O[C@H]1c4[nH]c5c(c4C[C@@]4(O)[C@@H](C2)N(CC2CC2)CC[C@]314)C[C@@]1(O)[C@H]2Cc3ccc(O)c4c3[C@@]1(CCN2CC1CC1)[C@H]5O4
inactive: [1] | [2] | [3] | [4] | [6] | [17]

NC(=O)CN1CC(O)CC1=O (stereo unspecified)
inactive: [1] | [2] | [3] | [4] | [6]

O=[N+]([O-])/N=C1\NCCN1Cc1ccc(Cl)nc1
inactive: [10] | [11] | [12] | [13] | [14] | [15] | [16] | [17]

CCOCCOC(C)=O
inactive: [10] | [11] | [12] | [5] | [17]

O=[N+]([O-])c1ccc([As](=O)(O)O)cc1
inactive: [10] | [11] | [12] | [13] | [14] | [16] | [17]

S=C(SSC(=S)N1CCCCC1)N1CCCCC1
inactive: [10] | [11] | [12]

O=S(=O)(c1ccc(Cl)cc1)c1ccc(Cl)cc1
inactive: [10] | [11] | [12] | [5] | [17]

CC(C)NCC(O)c1ccc([N+](=O)[O-])cc1 (stereo unspecified)
inactive: [10] | [11] | [12] | [5] | [17]

Nc1ccc([N+](=O)[O-])cc1
inactive: [10] | [11] | [12] | [5] | [17]

C=CC(=O)NCNC(=O)C=C
inactive: [10] | [11] | [12] | [5] | [17]
